# In all, about 420,000 compounds went through this assay and about 64,000 (15%) were called active. Another 27% or so got no clear call; they are omitted. The call rests on the fitted dose curve; in most records, active means well fitted inhibition curve with a large enough effect; inconclusive means small, poorly fitted or top-dose-only effect; inactive means flat fitted curve, though single readings scatter. The list is a sample of the results. Entries that show only a call come without a potency.
# Experiment: qHTS for Inhibitors of human tyrosyl-DNA phosphodiesterase 1 (TDP1): qHTS in cells in absence of CPT; further: nearly all actives have a fitted effect of over 55% in size
# Details: DT40 Tdp1-/- hTDP1 cells, no CPT, ATP luminescence, 48 h; activity change, negative = growth inhibition: at 46.2 µM (top of the series)
# Excerpt: Human tyrosyl-DNA phosphodiesterase 1 (TDP1) is a novel repair gene, and we propose to use it as a new target for anticancer drug development. TDP1 is not an essential protein, but under treatment with topoisomerase I poison (camptothecin: CPT), TDP1 works as a critical factor for cell survival. To directly identify novel TDP1 inhibitors active in a cellular environment, we have knocked-out the Tdp1 gene in chicken DT40 cells (Tdp1-/-) and generated a complemented counterpart cells that contains a stable transfection of the human TDP1 gene (Tdp1-/-;hTDP1 cells). For the primary screen, Tdp1-/-;hTDP1 cells will be exposed to small molecules in the presence or absence of CPT, and their growth kinetics will be evaluated after 48 hours by measuring ATP activity. […] The hit compounds will then be evaluated in the presence or absence of CPT using Tdp1-/- cells. […] In tertiary assays, biochemical gel-based assays will be used to assess whether the hit compounds specifically target TDP1.
# To this end, we have screened this cell line against the MLSMR in two primary screens. In one screen we add CPT and in the other we screen in the absence of CPT; this AID represents the screen where CPT was absent.
# NIH Chemical Genomics Center [NCGC]
# NIH Molecular Libraries Probe Centers Network [MLPCN]
# Assay Submitter (PI): Yves Pommier, NCI
# DT40-hTDP1 cells without 20 nM Camptothecin (add 20 microL of DMSO in 1 L of cell culture medium) were dispensed at 400 cells/5microL/well in tissue culture treated 1536-well white wall/solid bottom assay plates (Greiner Bio-One North America, NC, U.S.A.) using a Multidrop Combi 8 channel dispenser (Thermo Fisher, Waltham, MA, USA). 23 nL compounds and controls were transferred using the pin tool (Kalypsys, San Diego, CA, USA) to the assay plates. The assay plates were then incubated at 37 masculineC for a minimum 48 hr. Three microL of Cell Titer Glo solution was added to the plates and incubated at RT in dark for 30 min. Luminescence was read using ViewLux (Perkin Elmer) with 1 sec exposure slow speed, high gain and 2x binning.
# Potency means the concentration at half of the fitted maximal effect.
row,Compound,Potency
1,CCN1CCN(C2CCCCC2NS(=O)(=O)c2ccc(Cl)cc2)CC1 (stereo unspecified),inactive
2,COC(=O)C[C@H]1C[C@@H]2c3cc(N(C)C)ccc3O[C@@H]2[C@H](CO)O1,inactive
3,CCC1Nc2ncnc(N3CCN(c4ccccc4)CC3)c2N(Cc2ccc(Cl)cc2)C1=O (stereo unspecified),20.6 µM (active)
4,Cn1c(SCC(=O)c2ccccc2)ncc(C(=O)Nc2ccc(F)cc2)c1=O,inactive
5,COCCn1c(=O)c(-c2cccs2)nc2cncnc21,inactive
6,O=c1cc(-c2ccccc2)n2c(SCc3ccccc3)nnc2[nH]1,inactive
7,Cc1cc(N/C=C\C(=O)c2ccc(Cl)c(Cl)c2)no1,inactive
8,O=C(Nc1ccnn1C1CCN(C/C=C/c2ccc(F)cc2)CC1)C1CCCC1,inactive
9,CC(C)(C)CN1CCNC(=O)C1CC(=O)NC1Cc2ccccc2C1 (stereo unspecified),inactive
10,O=C1CCCc2nn(-c3ccccc3)nc21,inactive
11,CCOC(=O)Cn1c(O)c(N=NC(=O)CNC(=O)Cc2ccccc2)c2ccccc21,inactive
12,Cc1cc(=O)c2cc(C(=O)Nc3cccc(C)c3C)ccc2[nH]1,inactive
13,COc1ccc(C(C)NC(=S)NC2CCCCC2)cc1OC (stereo unspecified),inactive
14,Cc1cnc(-n2ncc(C(=O)N3CCN(C(C)C)CC3)c2-c2ccco2)nc1-c1ccc(F)cc1,inactive
15,Cc1ccc(NS(=O)(=O)c2ccc(N/N=C/c3ccccc3OCC(=O)O)c([N+](=O)[O-])c2)c(C)c1,inactive
16,CC(C)Cc1nn2c(=O)cc(O)nc2s1,inactive
17,NC(=O)C1CCN(C(=O)COc2cccc3cccnc23)CC1,inactive
18,COc1ccc(-n2c(C)cc(C(=O)CN3C(=O)NC4(CCc5ccccc54)C3=O)c2C)cc1 (stereo unspecified),18.4 µM (active)
19,Nc1ccccc1SC(C[N+](=O)[O-])c1ccccc1 (stereo unspecified),2.31 µM (active)
20,CC(C)C[C@@H]1COc2cc(N3CCC[C@@H]3CO)ccc2S(=O)(=O)N1,inactive
21,COc1ccccc1C(=O)N1C(CC(=O)Nc2ccccc2C)C(=O)NC2CCCCC21 (stereo unspecified),inactive
22,CCOC(=O)C1=C(C)NC(=O)N(C(C)=O)C1c1ccc(Cl)cc1 (stereo unspecified),inactive
23,OC(COc1cccc(OCC(O)CN2CCCC2)c1)CN1CCCC1 (stereo unspecified),inactive
24,CCOCCn1c(-c2ccccc2)nc2ccccc21,18.4 µM (active)

row,Compound,Potency
1,O=Cc1c(NCCCN2CCCC2=O)c2ccccc2[nH]c1=O,inactive
2,CNC(=O)C[C@H]1C(=O)N(Cc2ccccc2)C[C@@H]1CSC,inactive
3,Cn1c(SCC(=O)OC2CCCCC2)nnc1-c1ccc(S(=O)(=O)N2CCCC2)cc1,inactive
4,COc1ccc(Cc2nc3ccc(C(=O)NCc4ccccc4Cl)cc3o2)cc1,16.4 µM (active)
5,O=C(Cn1cnc2ccccc21)Nc1ccccc1-c1ccccc1,2.31 µM (active)
6,NC(=O)c1ccccc1N=Cc1ccc2ccccc2c1,16.4 µM (active)
7,CC(=O)Nc1ccc(S(=O)(=O)N(C)CC(=O)NCCC2=CCCCC2)cc1,inactive
8,Oc1ccc(N=Cc2sc3ccccc3c2Cl)cc1,10.3 µM (active)
9,CC(C)=N/N=C1/NC(=O)C(Cc2ccccc2)S1 (stereo unspecified),inactive
10,COc1cccc(NC(=O)CN(C)S(=O)(=O)c2ccc(C)cc2)c1,inactive
11,CCOC(=O)CNc1nc(Cl)nc(Nc2ccc(OC)cc2OC)n1,inactive
12,Cc1ccc(C)c(Cn2nnc3c(=O)[nH]c(C(=O)Nc4ccc(F)cc4)nc32)c1,16.4 µM (active)
13,COc1cccc(/C=C/C(=O)OCC(=O)N2CCN(c3ccccc3)CC2)c1,inactive
14,Cn1ccc(=Nc2ccc(NC(=O)c3ccc(N=c4ccn(C)c5ccc([N+](=O)[O-])cc45)cc3)cc2)cc1,3.66 µM (active)
15,COc1ccc(CCNC(=O)c2ccc3c(c2)sc2nc(-c4ccc(C)cc4)cn23)cc1OC,5.17 µM (active)
16,O=c1onc(-c2cccs2)n1Cc1ccccc1,inactive
17,CCOC(=O)NNC(=O)c1ccc(Cl)cc1,inactive
18,Cn1cc(C(=O)NCc2ccccc2F)cn1,inactive
19,O=C(CSc1ncccn1)NC(=O)NCc1ccccc1,inactive
20,CC(C#N)OC(=O)c1cccnc1SCC(=O)Nc1ccc2c(c1)OCO2 (stereo unspecified),inactive
21,CC(C)CC(=O)N1CCN(Cc2ccccc2Br)CC1,inactive
22,Cc1cccc(NC(=O)Cn2c(=O)n(CCC(C)C)c(=O)c3cccnc32)c1,inactive
23,O=C(CS(=O)(=O)Cc1ccccc1)NCC1CCCO1 (stereo unspecified),inactive
24,Fc1cccc(-n2ncc3c2ncn2nc(-c4ccccc4Cl)nc32)c1,inactive

row,Compound,Potency
1,CC(C)Cc1ccc(C(C)C(=N)N)cc1 (stereo unspecified),6.51 µM (active)
2,CCOC(=O)c1[nH]c2c(c1-c1ccccc1)C(=O)CC(c1ccc(Cl)cc1)C2 (stereo unspecified),inactive
3,CNc1nccc(-c2ccc(Cl)cc2)c1C#N,inactive
4,CCOCCCNS(=O)(=O)Cc1ccccc1,inactive
5,Cc1nnc(SCCCn2c(N3CCCCC3)nc3c2c(=O)[nH]c(=O)n3C)s1,inactive
6,O=C1CCCC(O)=C1N=Nc1ccc(S(=O)(=O)N2CCOCC2)cc1,inactive
7,CCN(CC)S(=O)(=O)c1ccc(NC(=O)c2cccnc2Cl)c(NC(=O)c2cccnc2Cl)c1,inactive
8,COc1ccc(OCCCCN2CCC(C)CC2)cc1,inactive
9,COc1ccc(-n2c(SCC(=O)Nc3sc4c(c3C#N)CCCC4)nnc2-c2ccc(O)cc2)cc1,inactive
10,COc1cc(C(=O)OCC(=O)NC23CC4CC(CC(C4)C2)C3)cc(OC)c1OC,18.4 µM (active)
11,CCOC(=O)c1c(C)oc2nc(C)nc(N(CC(C)C)CC(C)C)c12,16.4 µM (active)
12,CC1(C)c2[nH]c3ccccc3c2C[C@H]2C(=O)N(N)CC(=O)N21,inactive
13,CC[n+]1c(C)n(-c2ccccc2)c2ccc(NC(C)=O)cc21,2.59 µM (active)
14,C/C(N)=C(/C#N)C(=O)COC(=O)C1=NN(c2ccccc2)C(=O)CC1,inactive
15,Cc1ccc2nc(-c3ccccc3)cc(C(=O)O)c2c1,inactive
16,COC(=O)c1ccc(NC(=O)CN(c2ccc(C)cc2)S(=O)(=O)c2c(C)n[nH]c2C)cc1,inactive
17,CC(=O)N1CCOc2ccc(S(=O)(=O)N3CCC(C(=O)Nc4ccccc4F)CC3)cc21,inactive
18,C[N+](C)(C)CCNC(=O)c1c[nH]c2ccccc12,inactive
19,O=C(NOCc1ccccc1)c1cccc([N+](=O)[O-])c1,inactive
20,CC(=O)Nc1ccccc1-c1nc(CNC(=O)c2ccc(Cl)cc2)c(C)o1,inactive
21,COc1ccccc1NC1=NC2(CCCC2)N=C(N)N1,inactive
22,COc1ccccc1C(=O)NCCC(=O)NCC(c1ccco1)N1CCCCC1 (stereo unspecified),inactive
23,Cc1ccc(S(=O)(=O)NC(=O)N2CCCN(Cc3ccc(F)cc3)CC2)cc1,inactive

# — PubChem BioAssay AID686978 (National Center for Advancing Translational Sciences (NCATS), 2013)
